In PubChem BioAssay (NCI) one finds growth data, which are given here for 19 compounds.

What all share (experiment): NCI-60 one-dose screen, 48 h (100 = growth as untreated, 0 = no growth, -100 = all killed)
Common to all, as to details: 10 µM unless noted

In experiment [1] the test system is BT-549 breast.
Experiment [2] has as its system SW-620 colon.
The test system of experiment [3] is MCF7 breast.
The test system of experiment [4] is HCT-116 colon.
The subject of experiment [5] is HCC-2998 colon.
The test system of experiment [6] is KM12 colon.
Experiment [7] deals with MDA-MB-435 melanoma.

Compounds without any hit were thinned out: in the full panel of roughly 83,000, 20% have a hit.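 Step 1: grow cells in 96-well plates. Step 2: add test compound at a single concentration. Step 3: incubate 48 h. Step 4: record percent growth.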 A number with no mark means an inactive call. The source made the active and inactive calls. How the source made its calls: active means growth percent below 10; inactive means the rest.

As for `COc1ccc(-c2nc(C#N)c(NCC(c3ccco3)N3CCCC3)o2)cc1` (centres undefined), the growth in experiment [1] was 66.7%; in experiment [2], 27.3%; in experiment [3], 19.6%; in experiment [4], 27%; in experiment [5], 67%; in experiment [6], 33.8%.
As for `CC(=O)c1ccc(NC(=O)CSc2nnc(-c3cc(-c4ccc(C)cc4)nc4ccccc34)o2)cc1`, the growth in experiment [1] is 59.1%; in experiment [2] it was 28.4%; in experiment [3], 26.6%; in experiment [4], -7.47% (active); in experiment [5], 102%; in experiment [6], 72%.
Regarding `Cc1nccc2c3ccc(OCc4cn(-c5ccc(Br)cc5)nn4)cc3n(CC(C)C)c12`, the growth in experiment [1] is 54.4%; in experiment [2], 48%; in experiment [3], 31.2%; in experiment [4], 23%; in experiment [5], 70.3%; in experiment [6], 44.8%.
For the compound `O=C(NCc1ccccc1)c1ccc2c(c1)NC(=O)[C@@H]1CCCN21`, the growth in experiment [1] was 110%; in experiment [2] it was 96.4%; in experiment [3], 85.4%; in experiment [4], 105%; in experiment [5], 88%; in experiment [6], 84%.
As to `COC(=O)c1ccc2c(c1)n(Cc1ccc3ccccc3c1)c[n+]2Cc1ccc2ccccc2c1`, the growth in experiment [1] is 56.7%; in experiment [2], 37.6%; in experiment [3] it was 29.2%; in experiment [4], 32%; in experiment [5] it was 33.9%; in experiment [6], -8.69% (active).
Take `COc1cc(NC(=O)Nc2cnc(Nc3ccc(N4CCOCC4)cc3)nc2Oc2ccc(C(F)(F)F)cc2)cc(OC)c1`: the growth in experiment [1] is 111%; in experiment [2], 107%; in experiment [3] it was 101%; in experiment [4] it was 104%; in experiment [5], 104%; in experiment [6], 103%.
With `O=[N+]([O-])c1cccc(CN(Cc2cccc([N+](=O)[O-])c2O)c2ccccc2)c1O`, the growth in experiment [1] is 88.9%; in experiment [2] it was 56.9%; in experiment [3] it was 84.8%; in experiment [4] it was 15.7%; in experiment [5], 67.1%; in experiment [6] it was 88.5%.
`COc1ccc(C(=O)c2cc(OC)c(C)c(OC)c2)cc1OC(=O)CCl`: the growth was 15.6% in experiment [1]; 24.1% in experiment [2]; 13.4% in experiment [3]; 10.2% in experiment [4]; 24.9% in experiment [5]; 19.1% in experiment [6].
In the case of `CSc1cccc(NC(=O)Nc2nc3c(C)cccc3s2)c1`, the growth is 119% in experiment [1]; 113% in experiment [2]; 76.4% in experiment [3]; 93% in experiment [4]; 106% in experiment [5]; 107% in experiment [6].
Turning to `CCc1c(C(=O)N[C@@H](C(=O)OCc2ccccc2)C(C)O)[nH]c2ccc(Cl)cc12` (some centres undefined), the growth in experiment [1] is 90.8%; in experiment [2], 54.4%; in experiment [4], 18.9%; in experiment [5] it was 101%; in experiment [6], 77.3%.
For `CN(C)c1ccc(-c2ccc3[nH]c(=O)nc(-c4ccc(F)cc4)c3c2)cn1`, the growth in experiment [1] was 40.6%; in experiment [2], 29.8%; in experiment [3], 29.4%; in experiment [4], 22.2%; in experiment [5], 84.3%; in experiment [6] it was 31.5%.
For `COc1cccc2c1-c1ccccc1C2=O`, the growth is -48.2% (active) in experiment [7]; 26.7% in experiment [2]; 24% in experiment [3]; 12.9% in experiment [4]; 30.8% in experiment [5].
Consider `COc1ccc(-c2[nH]c3ccc(OC)cc3c2C=C(C#N)C#N)cc1`, for which the growth in experiment [1] is 55.1%; in experiment [2] it was 26.5%; in experiment [3], 17.1%; in experiment [4] it was 19%; in experiment [5] it was 50.3%; in experiment [6], 20.1%.
Take `COC(=O)/C=C/c1cc(OC)c2c(c1)[C@@H](C(=O)OC)[C@H](c1ccc(OC)c(OC)c1)O2`: the growth in experiment [1] was 36.7%; in experiment [2], 30.4%; in experiment [3], 19.6%; in experiment [4], 15.9%; in experiment [5] it was 59.5%; in experiment [6], 27.6%.
On to `COc1ccc(C(=O)c2cc(OC)c(OC)c(OC)c2)cc1OC(=O)C(Cl)(Cl)Cl`, for which the growth in experiment [1] was -0.136% (active); in experiment [2], 22.9%; in experiment [3] it was 9.81% (active); in experiment [4], 4.91% (active); in experiment [5], 15.4%; in experiment [6], 9.4% (active).
With `O=c1c2ccccc2oc2ccc(OCCCCCN3CCCCCC3)cc12`, the growth in experiment [1] is 78.5%; in experiment [3], 68.2%; in experiment [4] it was 58.4%; in experiment [5] it was 84.6%; in experiment [6], 68.6%.
Take `CN1CCN(S(=O)(=O)O[C@@H]2C(=O)N(c3cc4c5ccccc5ccc4c4ccccc34)[C@H]2c2ccc(F)cn2)CC1`: the growth in experiment [1] is 95.8%; in experiment [2] it was 98.2%; in experiment [3], 87.4%; in experiment [4], 85.3%; in experiment [5] it was 90.4%; in experiment [6], 91.1%.
With `COc1ccc2c(c1)Oc1nc(N)c(C#N)c(N)c1C2Sc1ccc(SC)cc1` (centres undefined), the growth was 38.9% in experiment [1]; -8.99% (active) in experiment [2]; -20.7% (active) in experiment [3]; 10.2% in experiment [4]; 58.9% in experiment [5]; 53.3% in experiment [6].
Consider `CCCS(=O)(=O)Nc1ccc(F)c(C(=O)c2c[nH]c3ncc(-c4ccc(OCCCC5CCCCN5)nc4)cc23)c1F` (centres undefined), for which the growth in experiment [1] is 57.5%; in experiment [2], 116%; in experiment [4], 70%; in experiment [5] it was 108%.
